± gives the standard deviation of the averaged measurements.
Columns and labels:
Assay in all cases: promoter activity interaction Z-score (Lux/OD deviation from empty-vector control); higher = stronger promoter induction by the compound
[1] = tested on: E. coli BW25113 acrABp lux reporter
Outline: (§1)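 E. coli BW25113, as wild type or one of three single-gene deletion strains, carried low-copy luxCDABE promoter reporters and grew in 40 µl LB Lennox in 384-well plates at 37°C, with OD600 and luminescence read every 30 min for 12 h. Each compound was run at four 1:2 dilutions in biological duplicates, integration spanned 0–8 h for wild type and 1–9 h for deletion strains, and wells under 10% of the median growth value were dropped. The score is the Z-transformed residual of growth-normalised luminescence fitted against a control.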

[2] = tested on: E. coli BW25113 micFp lux reporter
Outline: as §1

[3] = tested on: E. coli BW25113 ompFp lux reporter
Outline: as §1

[4] = tested on: E. coli BW25113 robp lux reporter
Outline: as §1

[5] = tested on: E. coli BW25113 soxSp lux reporter
Outline: as §1

[6] = tested on: E. coli BW25113 tolCp lux reporter
Outline: as §1

[7] = 18.9 µg/ml, genetic background: wild type
[8] = 18.9 µg/ml, genetic background: ΔmarA
[9] = 18.9 µg/ml, genetic background: Δrob
[10] = 18.9 µg/ml, genetic background: ΔsoxS
[11] = 37.8 µg/ml, genetic background: wild type
[12] = 37.8 µg/ml, genetic background: ΔmarA
[13] = 37.8 µg/ml, genetic background: Δrob
[14] = 37.8 µg/ml, genetic background: ΔsoxS
[15] = 75.6 µg/ml, genetic background: wild type
[16] = 75.6 µg/ml, genetic background: ΔmarA
[17] = 75.6 µg/ml, genetic background: Δrob
[18] = 75.6 µg/ml, genetic background: ΔsoxS
[19] = 151.1 µg/ml, genetic background: wild type
[20] = 151.1 µg/ml, genetic background: ΔmarA
[21] = 151.1 µg/ml, genetic background: Δrob
[22] = 151.1 µg/ml, genetic background: ΔsoxS

In the case of `O=c1c(O)c(-c2ccc(O)c(O)c2)oc2cc(O)cc(O)c12` [Quercetin], the “promoter activity interaction Z-score” value [1, 7] is reported as 0.0407 ± 0.033, the “promoter activity interaction Z-score” value [1, 8] is reported as 0.285 ± 0.58 and the “promoter activity interaction Z-score” value [1, 9] is reported as 0.143 ± 0.3. The “promoter activity interaction Z-score” value [1, 10] was -0.34 ± 0.38, the “promoter activity interaction Z-score” value [1, 11] was -0.233 ± 0.072 and the “promoter activity interaction Z-score” value [1, 12] was -0.0432 ± 0.69. The “promoter activity interaction Z-score” value [1, 13] was 0.164 ± 0.29, the “promoter activity interaction Z-score” value [1, 14] was -0.184 ± 0.31 and the “promoter activity interaction Z-score” value [1, 15] was 0.12 ± 0.43. For the same compound, the “promoter activity interaction Z-score” value [1, 16] was -0.0185 ± 1.1, the “promoter activity interaction Z-score” value [1, 17] was 0.926 ± 1.1 and the “promoter activity interaction Z-score” value [1, 18] was -0.604 ± 0.62. For the same compound, the “promoter activity interaction Z-score” value [1, 19] was -0.353 ± 0.089, the “promoter activity interaction Z-score” value [1, 20] was 0.59 ± 0.8 and the “promoter activity interaction Z-score” value [1, 21] was -0.142 ± 0.23. For the same compound, the “promoter activity interaction Z-score” value [1, 22] was -0.9 ± 0.8, the “promoter activity interaction Z-score” value [2, 7] was -0.288 ± 0.045 and the “promoter activity interaction Z-score” value [2, 8] was -0.0462 ± 0.033. The “promoter activity interaction Z-score” value [2, 9] was -0.011 ± 0.074, the “promoter activity interaction Z-score” value [2, 10] was -0.324 ± 0.11 and the “promoter activity interaction Z-score” value [2, 11] was -0.188 ± 0.12. For the same compound, the “promoter activity interaction Z-score” value [2, 12] was 0.0255 ± 0.15, the “promoter activity interaction Z-score” value [2, 13] was -0.0437 ± 0.18 and the “promoter activity interaction Z-score” value [2, 14] was 0.101 ± 0.056. The “promoter activity interaction Z-score” value [2, 15] was -0.0961 ± 0.062, the “promoter activity interaction Z-score” value [2, 16] was 0.0844 ± 0.079 and the “promoter activity interaction Z-score” value [2, 17] was -0.0403 ± 0.11. For the same compound, the “promoter activity interaction Z-score” value [2, 18] was -0.101 ± 0.085, the “promoter activity interaction Z-score” value [2, 19] was 0.0699 ± 0.42 and the “promoter activity interaction Z-score” value [2, 20] was 0.224 ± 0.17. For the same compound, the “promoter activity interaction Z-score” value [2, 21] was 0.00151 ± 0.41, the “promoter activity interaction Z-score” value [2, 22] was -0.0142 ± 0.042 and the “promoter activity interaction Z-score” value [3, 7] was 0.228 ± 0.3. The “promoter activity interaction Z-score” value [3, 8] was -0.0494 ± 0.2, the “promoter activity interaction Z-score” value [3, 9] was -0.0408 ± 0.12 and the “promoter activity interaction Z-score” value [3, 10] was -0.358 ± 0.37. The “promoter activity interaction Z-score” value [3, 11] was 5.13 ± 7, the “promoter activity interaction Z-score” value [3, 12] was 0.88 ± 1.6 and the “promoter activity interaction Z-score” value [3, 13] was 1.304 ± 0.013. For the same compound, the “promoter activity interaction Z-score” value [3, 14] was 0.531 ± 0.91, the “promoter activity interaction Z-score” value [3, 15] was 0.467 ± 1.2 and the “promoter activity interaction Z-score” value [3, 16] was 0.186 ± 0.5. For the same compound, the “promoter activity interaction Z-score” value [3, 17] was 0.616 ± 1.3, the “promoter activity interaction Z-score” value [3, 18] was -0.383 ± 0.54 and the “promoter activity interaction Z-score” value [3, 19] was 0.00251 ± 0.91. The “promoter activity interaction Z-score” value [3, 20] was 0.373 ± 2.1, the “promoter activity interaction Z-score” value [3, 21] was 1.79 ± 0.024 and the “promoter activity interaction Z-score” value [3, 22] was -0.395 ± 0.84. For the same compound, the “promoter activity interaction Z-score” value [4, 7] was 0.802 ± 0.18, the “promoter activity interaction Z-score” value [4, 8] was 0.257 ± 0.52 and the “promoter activity interaction Z-score” value [4, 9] was 0.102 ± 0.22. The “promoter activity interaction Z-score” value [4, 10] was 0.13 ± 0.66, the “promoter activity interaction Z-score” value [4, 11] was 0.9459 ± 0.004 and the “promoter activity interaction Z-score” value [4, 12] was 0.813 ± 0.4. The “promoter activity interaction Z-score” value [4, 13] was 0.818 ± 0.073, the “promoter activity interaction Z-score” value [4, 14] was 1.68 ± 0.85 and the “promoter activity interaction Z-score” value [4, 15] was 0.907 ± 0.8. For the same compound, the “promoter activity interaction Z-score” value [4, 16] was 0.794 ± 0.53, the “promoter activity interaction Z-score” value [4, 17] was 0.226 ± 0.59 and the “promoter activity interaction Z-score” value [4, 18] was -0.114 ± 0.062. The “promoter activity interaction Z-score” value [4, 19] was 0.549 ± 0.61, the “promoter activity interaction Z-score” value [4, 20] was 0.417 ± 0.21 and the “promoter activity interaction Z-score” value [4, 21] was 0.359 ± 0.075. The “promoter activity interaction Z-score” value [4, 22] was 0.712 ± 1.1, the “promoter activity interaction Z-score” value [5, 7] was -0.413 ± 0.13 and the “promoter activity interaction Z-score” value [5, 8] was -0.385 ± 0.18. For the same compound, the “promoter activity interaction Z-score” value [5, 9] was -0.267 ± 0.1, the “promoter activity interaction Z-score” value [5, 10] was -0.281 ± 0.57 and the “promoter activity interaction Z-score” value [5, 11] was -0.368 ± 0.13. The “promoter activity interaction Z-score” value [5, 12] was -0.526 ± 0.069, the “promoter activity interaction Z-score” value [5, 13] was -0.179 ± 0.028 and the “promoter activity interaction Z-score” value [5, 14] was -0.0207 ± 0.51. The “promoter activity interaction Z-score” value [5, 15] was -0.595 ± 0.016, the “promoter activity interaction Z-score” value [5, 16] was -0.528 ± 0.057 and the “promoter activity interaction Z-score” value [5, 17] was -0.375 ± 0.034. For the same compound, the “promoter activity interaction Z-score” value [5, 18] was -0.161 ± 0.89, the “promoter activity interaction Z-score” value [5, 19] was -0.715 ± 0.13 and the “promoter activity interaction Z-score” value [5, 20] was -0.513 ± 0.048. For the same compound, the “promoter activity interaction Z-score” value [5, 21] was -0.414 ± 0.054, the “promoter activity interaction Z-score” value [5, 22] was -0.567 ± 1 and the “promoter activity interaction Z-score” value [6, 7] was -0.038 ± 0.65. The “promoter activity interaction Z-score” value [6, 8] was -0.0776 ± 0.32, the “promoter activity interaction Z-score” value [6, 9] was -0.506 ± 0.62 and the “promoter activity interaction Z-score” value [6, 10] was -0.651 ± 0.26. The “promoter activity interaction Z-score” value [6, 11] was 0.105 ± 0.049, the “promoter activity interaction Z-score” value [6, 12] was 0.271 ± 0.14 and the “promoter activity interaction Z-score” value [6, 13] was 0.0838 ± 0.44. The “promoter activity interaction Z-score” value [6, 14] was 0.0451 ± 1.2, the “promoter activity interaction Z-score” value [6, 15] was 0.492 ± 0.9 and the “promoter activity interaction Z-score” value [6, 16] was 0.253 ± 0.53. For the same compound, the “promoter activity interaction Z-score” value [6, 17] was 0.773 ± 0.82, the “promoter activity interaction Z-score” value [6, 18] was -0.519 ± 0.18 and the “promoter activity interaction Z-score” value [6, 19] was 0.00965 ± 1. For the same compound, the “promoter activity interaction Z-score” value [6, 20] was 0.125 ± 0.38, the “promoter activity interaction Z-score” value [6, 21] was 0.962 ± 1.8 and the “promoter activity interaction Z-score” value [6, 22] was -0.462 ± 0.4.

From the supplement of paper PMC12282887
